Source: PubChem BioAssay
Rows were chosen to be rich in hits. Some 6.5% of all compounds tested hit in one or more screens of this group.
HCMV antiviral: human cytomegalovirus inhibition | HFF cells, HCMV-luciferase reporter, 72 h; stronger effect = lower value | AID 1259415 | 410,000 tested, 4.5% active | activity change, negative = inhibition, % at 57.5 µM; in the data active = activity change below about -60%; inconclusive = no clear call, values can overlap the other calls; inactive = above about -39%
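Steps: HFFs plated, 16 h 37C; compounds added; HCMV-luciferase added to MOI 1 PFU/cell; 72 h 37C; OneGlo reagent, 5 min room temperature; luminescence read, normalized to controls.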
LASV entry inh: blocks Lassa virus binding to or entry into cells | Lassa virus pseudotype entry inhibition, cell reporter | Potency, µM (top dose mostly 37.9 µM), for inactives: at the highest dose activity change, negative = inhibition, actives largely listed as inhibitors | 300,000 tested, 1.2% active; calls by dose curve; tested in HEK293 cells; also: potency is read from the fitted curve at half-maximal effect; nearly all actives have a fitted effect of over 50% in size
VACV mCherry inh: inhibitors of vaccinia virus infection (mCherry reporter signal); Potency, µM (highest dose often 36.5 µM), for inactives: top-dose activity change, negative = inhibition, actives largely listed as inhibitors; 310,000 tested, 0.63% active; Vaccinia virus mCherry reporter infection, fluorescence; AID 720579; calls by dose curve; tested in A549 cells; also: potency is read from the fitted curve at half-maximal effect; nearly all actives have a fitted effect of over 35% in size
MARV entry inh: Marburg virus entry inhibition; 300,000 tested, 1.8% active; Marburg virus pseudotyped entry inhibition, cell reporter; Potency, µM (top dose mostly 37.8 µM), for the others: at the highest dose activity change, negative = inhibition, usual class: inhibitors; AID 540276; calls by dose curve; tested in HEK293 cells; also: potency is read from the fitted curve at half-maximal effect
VACV Venus inh: inhibitors of vaccinia virus (Venus reporter) | Vaccinia virus Venus reporter expression, fluorescence | Potency, µM (series often up to 36.5 µM), inactives show at the top dose activity change, negative = inhibition, actives largely listed as inhibitors | 330,000 tested, 0.46% active | AID 720580; calls by dose curve; tested in A549 cells; also: potency is read from the fitted curve at half-maximal effect; nearly all actives have a fitted effect of over 30% in size
FMDV inh: antivirals against foot and mouth disease virus; 410,000 tested, 1.2% active; FMDV antiviral cell-based qHTS; Potency, µM (series often up to 57.9 µM), for the others: top-dose activity change, negative = inhibition, actives largely listed as inhibitors; AID 1159524; calls by dose curve; tested in HEK293T cells; also: read-out not given here; potency is read from the fitted curve at half-maximal effect; nearly all actives have a fitted effect of over 45% in size
Active calls of the source: *; i = inactive; u = inconclusive; x = no result shown; ! = not confirmed by another sample; [ ] = dose if it differs, or a comment. % is scaled to controls: 0 for no effect and ±100 for the full control effect.

SMILES	HCMV antiviral	LASV entry inh	VACV mCherry inh	MARV entry inh	VACV Venus inh	FMDV inh
Cc1ccc(NC(=O)CCl)cc1S(=O)(=O)N1CCCCCC1	-98*	-25%	-11%	u	-14%	22µM*
Cc1cc2c(cc1Cl)N(C(=O)Nc1ccc(Oc3cccnc3C)nc1)CC2	x	12µM*	x	u	x	x
CC(=O)Nc1ccc(S(=O)(=O)NC2=NCN(C(C)C)CN2)cc1	-10	-14%[46.1 µM]	-8%	-24%[46.1 µM]	-9%	-1%
CCC(C(=O)NCCc1ccc(C)cc1)n1nc(C)c2c(C)n(-c3ccccc3)nc2c1=O (configuration not stated)	u	x	x	x	x	-9%
Cc1ccc(NC(=O)c2ccc3c(c2)CCN3S(C)(=O)=O)cc1C	72	u	i	u	-26%	19%
Cc1ccc(-n2ncc3c(NCCc4ccccc4)ncnc32)cc1	70	-1%[46.1 µM]	-9%	x	-10%	36%
Fc1ccc(C(c2ccc(F)cc2)N2CCN(C/C=C/c3ccccc3)CC2)cc1	-37	13µM*	-10%	7.1µM*	u	u
COc1ccccc1CN1CC(C(=O)NCc2nccn2C)CCC1=O (configuration not stated)	-37	x	x	x	x	-2%
C[C@]12c3[nH]c4ccccc4c3CCN1C(=O)C(CC(=O)NCC13CC4CC(CC(C4)C1)C3)C[C@@H]2C(=O)N1CCOCC1 (some centres not stated)	-38	x	-4%	x	u	u
COc1ccc(-c2nc(Cn3c(SCc4ccc(C)cc4)nc4cccnc43)c(C)o2)cc1OC	-98*	u	-28%	x	-24%	-9%
CCCCc1ccc(NC(=O)N2CCN(c3cc(C)nc4ccccc34)CC2)c(C)c1	x	x	x	x	x	35µM*
N#Cc1nc(-c2ccc(COc3ccccc3)o2)oc1NCc1ccccc1	u	-22%[46.1 µM]	-19%	10%[46.1 µM]	-17%	-21%
COc1ccc(Cl)cc1Nc1cc(C)nc2nc(-c3ccccc3C)nn12	9	5%[46.1 µM]	-24%	7%[46.1 µM]	-23%	-17%
CC(=O)Nc1ccccc1-c1nc(CNC(=O)c2ccc(-c3ccccc3F)cc2)c(C)o1	x	x	-24%	x	-22%	16%
c1ccc2c(-c3cncc4ccccc34)cncc2c1	-30	u	-27%	13µM*	-9%	-15%
O=C(c1ccc(-n2c(SCc3cccc(F)c3)nc3ccccc3c2=O)cc1)N1CCOCC1	-63*	18%	-9%	-5%	3%	u
C=CCN1C(=O)c2ccccc2Sc2ccc(C(=O)N3CCC4(CC3)OCCO4)cc21	-66*	-5%	x	-16%	x	-30%
CC1CC(NC(=O)/C=C/C(=O)O)CC(C)(C)C1 (configuration not stated)	2	-4%	i	-13%[14.2 µM]	-6%	9%
O=[N+]([O-])c1ccc(Oc2cccc3cccnc23)c([N+](=O)[O-])c1	-69*	u	u	u	-24%	u
CCOC(=O)c1cnc2ccc(Cl)cc2c1Nc1ccc(OCC)cc1	19	-5%[46.1 µM]	-7%	u	-9%	-18%
CN1C(=O)C(C2(O)C(=O)N(Cc3ccccc3)c3cc(F)ccc32)c2ccccc21 (configuration not stated)	-23	x	x	x	x	x
Cc1ccc2c(c1)-c1ncc(C(=O)c3cc(Br)ccc3O)cc1CO2	-90*!	-12%[46.1 µM]	-6%	-14%[46.1 µM]	-9%	13%
O=C(Nc1ccc(Cl)cc1)N1CCN(c2ccc3nnc(-c4ccc(F)cc4)n3n2)CC1	-63*!	u	u	u	11µM*	-28%
COc1ccc(C(=O)NC(=S)Nc2ccc(CN3CCOCC3)cc2)cc1	25	u	-18%	-20%[14.2 µM]	-30%	u
COc1ccc(N(C(=O)c2snc(C(N)=O)c2N)C(C(=O)NC2CCCC2)c2ccc3ncccc3c2)cc1 (configuration not stated)	-89*	u	-5%	u	-11%	-17%
CCC1C(c2cc(OC)c(OC)c(OC)c2)c2cc3c(cc2OC1N1CCCC1)OCO3 (configuration not stated)	-3	8.9µM*	-9%	u	u	-8%
O=C(CN1CCOCC1)Nc1cc(C(F)(F)F)ccc1Cl	-66*	2%	-3%	u	-8%	-22%
COc1nc(Cl)cn(-c2ccc(C)cc2)c1=O	-27	-2%	i	30%	-4%	-4%
O=C(/C=C/c1cccnc1)c1ccc(O)cc1	-88*	18%[46.1 µM]	i	u	2%	0%
